Shown is part of a subset that was picked to be rich in hits.
12-LOX inh = ALOX12 (human) lipoxygenase inhibition; P18054; purified 12hLO, xylenol orange hydroperoxide absorbance; Potency, µM (titrated, usually from 108 µM), for inactives: at the top dose activity change, negative = inhibition, hits mostly inhibitors; 580,000 tested, 1.1% active; AID 1671190; also: potency is read from the fitted curve at half-maximal effect
Target sequence (P18054 whole entry, looked up): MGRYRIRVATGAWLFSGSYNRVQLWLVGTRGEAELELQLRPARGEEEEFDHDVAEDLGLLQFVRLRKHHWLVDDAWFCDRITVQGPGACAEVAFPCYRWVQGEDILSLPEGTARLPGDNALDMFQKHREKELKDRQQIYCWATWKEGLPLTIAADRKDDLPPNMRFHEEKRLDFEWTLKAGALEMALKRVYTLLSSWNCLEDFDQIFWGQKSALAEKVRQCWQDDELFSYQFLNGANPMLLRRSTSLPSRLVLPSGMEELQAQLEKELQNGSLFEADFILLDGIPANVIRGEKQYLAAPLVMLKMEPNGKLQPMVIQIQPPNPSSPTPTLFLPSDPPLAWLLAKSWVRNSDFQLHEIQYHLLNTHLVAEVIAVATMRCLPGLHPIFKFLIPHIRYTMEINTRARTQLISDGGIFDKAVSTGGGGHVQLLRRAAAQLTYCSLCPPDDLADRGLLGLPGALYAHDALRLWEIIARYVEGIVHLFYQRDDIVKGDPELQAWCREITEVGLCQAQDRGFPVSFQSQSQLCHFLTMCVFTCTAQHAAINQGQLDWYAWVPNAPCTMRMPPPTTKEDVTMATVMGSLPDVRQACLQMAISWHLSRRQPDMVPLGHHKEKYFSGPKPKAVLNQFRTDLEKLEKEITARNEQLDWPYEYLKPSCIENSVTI
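Hydroperoxide product was detected by ferrous iron/xylenol orange as the 573 to 405 nm absorbance ratio. Arachidonic acid at 40 uM (final) was turned over for 30 min at room temperature by 150 nM human 12hLO, pH 7.0 Hepes buffer, after 15 min compound preincubation.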
HT1080 IDH1KD tx = HT-1080 IDH1 knockdown cell toxicity (counter line); HT-1080 IDH1 knockdown viability, ATP luminescence, 48 h; Potency, µM (top dose mostly 46.1 µM), inactives show at the top dose activity, negative = toxicity, most hits filed as cytotoxic; 360,000 tested, 2% active; AID 686971;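 also: potency is read from the fitted curve at half-maximal effect; 0% = DMSO wells and -100% = cell-free medium wells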
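HT-1080-IDH1KD cells (IDH1 knocked down), 750/well in RPMI with 5% FBS, treated with compound 48 h at 37 degrees C. Viability by CellTiter-Glo luminescence, normalised to DMSO and no-cell wells; concentration-response curves classed.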
IL1B secr inh = inflammasome signaling inhibition, IL-1 beta readout. activity change, % at 57.5 µM. 360,000 tested, 4.7% active. THP-1 LPS/ATP IL-1B secretion, AlphaLISA, 16 h; stronger effect = lower value; in the data active = activity change below about -50%; inconclusive = mostly about -30% to -49%
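THP-1 cells pretreated 1 hr with compounds (up to 57.5 uM final), then stimulated with LPS (250 ng/mL final) plus ATP (1.25 mM final); secreted IL-1B measured by AlphaLISA after 16 hr, decreased signal indicating inhibition.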
TDP1 cell CPT = growth inhibition of DT40 Tdp1-/-;hTDP1 cells with camptothecin (screen for TDP1 inhibitors). chicken DT40 Tdp1-/-;hTDP1 cells + 20 nM CPT, ATP luminescence, 48 h. Potency, µM (top dose mostly 46.2 µM), for the others: at the top dose activity change, negative = growth inhibition, actives largely listed as inhibitors. 420,000 tested, 12% active. AID 686979; also: potency is read from the fitted curve at half-maximal effect; nearly all actives have a fitted effect of over 55% in size
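Cell growth measured by CellTiter-Glo luminescence after a minimum 48 h, 37 C compound exposure with 20 nM CPT in Tdp1-knockout DT40 cells stably expressing hTDP1, seeded 400/well; qHTS titration format.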
DT40 TDP1 no CPT = qHTS for Inhibitors of human tyrosyl-DNA phosphodiesterase 1 (TDP1): qHTS in cells in absence of CPT; DT40 Tdp1-/- hTDP1 cells, no CPT, ATP luminescence, 48 h; Potency, µM (highest dose often 46.2 µM), for the others: at the top dose activity change, negative = growth inhibition, usual class: inhibitors; 420,000 tested, 15% active; AID 686978, 2013; also: potency is read from the fitted curve at half-maximal effect; nearly all actives have a fitted effect of over 55% in size
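Growth kinetics read by CellTiter-Glo luminescence after ≥48 hr at 37 °C. Cells: DT40 Tdp1-/- stably carrying human TDP1, 400 per well, compound exposure in the absence of CPT (DMSO vehicle).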
HT1080-NT tox = kills 2HG-producing HT-1080-NT fibrosarcoma cells. 360,000 tested, 1.6% active. HT-1080-NT fibrosarcoma viability, CellTiter-Glo ATP luminescence, 48 h. Potency, µM (titrated, usually from 46.1 µM), for the others: at the highest dose activity, negative = less viability, actives largely listed as cytotoxic;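 also: NT is the 2HG producing partner of a matched IDH1 knockdown line; potency is read from the fitted curve at half-maximal effect; 0% = DMSO-treated cells and -100% = media-only wells without cells; nearly all actives have a fitted effect of over 55% in size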
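Fibrosarcoma NT cells, 750 per well in 5% FBS RPMI, were exposed to compound for 48 hours. Viability: CellTiter-Glo luminescence.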
Numbers without * were called inactive; i = inactive; ? = inconclusive; nt = no result shown; [ ] = dose if it differs, or a comment. Unless noted, calls follow the shape of the dose curve; as a rule, active = well fitted curve in the direction sought with a large enough effect; inconclusive = small, poorly fitted or top-dose-only effect, or another doubt; inactive = no such curve, though single readings can be large; an effect the other way counts as inactive or inconclusive. Unless noted, % is scaled to controls: 0 for no effect and ±100 for the full control effect.

SMILES	12-LOX inh	HT1080 IDH1KD tx	IL1B secr inh	TDP1 cell CPT	DT40 TDP1 no CPT	HT1080-NT tox
CCN(C(=O)c1c(C)cc(=O)oc1C)c1ccc2c(c1)OCO2	?	6%	10	-5%	-16%	-7%
COc1cc(C(c2c(C(=O)O)[nH]c3ccccc23)c2c(C(=O)O)[nH]c3ccccc23)ccc1OCc1ccccc1	28µM*	-8%	31	-4%	7%	-2%
CCc1nc2c(c(-c3ccc(Cl)cc3)n1)CN(C(=O)Cc1ccccn1)CC2	22%	nt	nt	nt	nt	nt
Cc1c(C(=O)OC2CCC(C)CC2)[nH]c2c1C(=O)CC(c1ccc(N(C)C)cc1)C2 (stereo not drawn)	-4%	nt	nt	-19%	-16%	nt
CCOC(=O)c1cccc(NC(=O)c2ccc3c(c2)nnn3C2CCCC2)c1	-5%	nt	nt	?	?	nt
COc1ccc(F)cc1NC(=O)C1CCN(c2nc(-c3ccc(OC)c(OC)c3)no2)CC1	-21%	nt	nt	4.6µM*	16µM*	nt
CCc1nc2c(OCCOc3ccc(F)cc3)cccn2c1N(C)C(=O)c1ccc(C)cc1	?	0%	-60*	?	15µM*	-9%
COc1ccc(C2=C(C)C(=O)N(Cc3ccc(C(=O)Nc4cccc(F)c4)cc3)S2(=O)=O)cc1	-2%	nt	nt	21µM*	23µM*	nt
COC(=O)CSc1nnc(CNC(=O)c2ccccc2F)n1-c1ccc(F)cc1	5%	-3%	-56*	3%	?	-12%
O=C(CSc1ccc(Cl)cc1)Nc1ccccc1N1CCN(C(=O)c2ccccc2)CC1	460%	-22%	-4	16µM*	18µM*	?
CSCC[C@H](NC(=O)c1cccs1)C(=O)N1CCC2(CC1)NCCc1[nH]cnc12	-4%	8%	-85*	-2%	2%	2%
O=C1C=C(c2ccc(OC(F)(F)F)cc2)C[C@@H](c2ccc(F)cc2)C1	nt	0%	-30	?	?	-2%
CCCCN1CC(c2nc3ccccc3n2CCCCOc2c(C)cccc2C)CC1=O (stereo not drawn)	-11%	nt	nt	12µM*	7.3µM*	nt
Cc1noc([C@@H]2CC(F)(F)CN2C(=O)c2coc(C)n2)n1	31%	nt	nt	nt	nt	nt
CC(=O)Nc1ccc(CN[C@@H]2CO[C@H](CNS(C)(=O)=O)[C@H]2O)cc1	0%[176 µM]	nt	nt	nt	nt	nt
Cc1cc(C)cc(C(=O)NC(CC(N)=O)c2ccc(N3CCC(Br)CC3)c([N+](=O)[O-])c2)c1 (stereo not drawn)	-27%	6%	1	?	?	17%
CCCC1NC(=O)c2cccnc2-n2c1nc1cc(C)cc(C)c1c2=O (stereo not drawn)	?	-9%	-21	?	?	-2%
CCC(=O)Nc1ccc(O)c(-c2nc3cc(CC)ccc3o2)c1	38%	nt	nt	nt	nt	nt
Cc1ccc(Cn2c(C3CCN(C(=O)c4ccc(F)c(Cl)c4)CC3)n[nH]c2=O)cc1	36%	nt	nt	nt	nt	nt
COc1ccc(C2CC(c3ccccc3OC(C)=O)=NN2C(=O)/C=C/c2ccccc2)cc1 (stereo not drawn)	-7%	-23%	-22	21µM*	16µM*	-1%
COc1cccc(OC)c1	-7%[176 µM]	nt	nt	nt	nt	nt
O=C1N[C@H](Cc2ccccc2)COC(=O)[C@H](Cc2ccc(F)cc2)C/C=C\C[C@H]1CC(=O)N(CCO)Cc1ccccc1	-33%	-29%	-10	?	?	?
O=C(c1ccccc1NS(=O)(=O)c1ccc(F)cc1)N1CCCCC1	4%	-1%	9	4%	-9%	-1%
Cc1ccc(C(=O)N2CCC3(CC2)N(c2ccccc2)C(=O)CS3(=O)=O)c(C)c1	14%	nt	nt	nt	nt	nt
CSc1ccc(CCNC(=O)c2ccc(CS(=O)(=O)c3ccc(Br)cc3)o2)cc1	2%	nt	nt	23µM*	21µM*	nt
SMILES	12-LOX inh	HT1080 IDH1KD tx	IL1B secr inh	TDP1 cell CPT	DT40 TDP1 no CPT	HT1080-NT tox
O=C(NC1CCCCC1)C1CN(S(=O)(=O)c2ccccc2Cl)CC12CCOCC2 (stereo not drawn)	-8%	nt	nt	nt	nt	nt
CCOC(=O)COc1ccc2cc(C(=O)OCC)c(=O)oc2c1	6%	5%	-80*	-16%	-14%	10%
CCn1nccc1C(=O)N1CC(c2nnc(C(C)C)o2)C2(CCOCC2)C1 (stereo not drawn)	53%	nt	nt	nt	nt	nt
COc1cccc(CN2CC(Oc3ccccc3C(=O)NC3CC3)C2)n1	53%	nt	nt	nt	nt	nt
CN(C)c1ccc(NC2=C(Cl)C(=O)c3ccccc3C2=O)cc1	?	2.3µM*	-100*	21µM*	12µM*	3.3µM*
Clc1ccc(-c2cnc([C@@H]3COCCN3Cc3ccccc3)[nH]2)cc1	-23%[176 µM]	nt	nt	nt	nt	nt
COc1ccc(/C=N/NC(=O)c2ccn[nH]2)cc1COc1ccc([N+](=O)[O-])c(C)c1	77%	?	?	?	?	?
Cc1ccccc1-n1c(SCC(=O)Nc2ccc(Cl)cc2Cl)nc(O)cc1=O	6.3µM*	nt	nt	5%	-5%	nt
Nc1ccc(-c2cnc(-c3ccc(N)cc3)nc2)cc1	0%	?	-22	-9%	?	-6%
O=C(CN1CCCC1c1cccs1)Nc1cc(S(=O)(=O)N2CCCCC2)ccc1Cl (stereo not drawn)	217%	?	-15	16µM*	?	-29%
CCCNC(=O)CCn1c(=S)oc2ccccc21	-2%	13%	-12	9.2µM*	?	4%
COc1cccc(CNC(=O)[C@@H]2C[C@@H](O)CN2C2CCN(C(=O)CC(C)C)CC2)c1	47%	nt	nt	nt	nt	nt
Cc1ccc(CNC(=O)CSc2nc(N3CCCCC3)nc(N3CCCCC3)n2)cc1	?	?	0	21µM*	23µM*	?
CCOc1ccc(C2c3cc(OC)c(OC)cc3CC(=O)N2c2ccc(C(=O)OC)cc2)cc1 (stereo not drawn)	-9%	nt	nt	nt	nt	nt
Cc1cc(C)nc(-n2nc(C)cc2Nc2ccccc2)n1	-9%	-15%	0	2.6µM*	5.2µM*	-20%
O=c1[nH][nH]c(-c2ccccc2O)c1C(C[N+](=O)[O-])c1ccc(Br)cc1 (stereo not drawn)	?	-11%	?	3.3µM*	2.6µM*	-6%
Cc1nn(C2CCS(=O)(=O)C2)c(Cl)c1/C=C/C(=O)OCC(=O)c1cc(C)n(-c2ccc(F)cc2)c1C (stereo not drawn)	-9%	?	-18	21µM*	16µM*	-18%
COc1cc(/C=N/N2C(=O)CSC2=S)cc(Br)c1O	?	-2%	19	-11%	-10%	-14%
Cc1cc(C)nc(SCc2ccc(C(=O)N/N=C/c3cccc(O)c3O)cc2)n1	-12%	2.3µM*	44	5.2µM*	5.8µM*	?
CC(=O)Nc1ccc(NC(=O)CN2C(=O)NC3(CCCCCCC3)C2=O)cc1	-3%	11%	22	-16%	?	2%

Screens as filed in PubChem BioAssay.
